Shown is part of a subset that was picked to be rich in hits.
RMI-FANCM inh = inhibitors of human RMI core complex binding to FANCM MM2; AID 1159607; 0.58% of 70,000 active; FP signal (polarization) at 33 µM; Fluorescence polarization, RMI core complex with F-MM2 peptide; active compounds read low; in the data active = FP signal below about 40
Numbers without * were called inactive; ! = not active in a repeat.

SMILES	RMI-FANCM inh
COc1ccc(-c2csc3c(=O)n(Cc4ccccc4F)cnc23)cc1	66
Cc1ccc(S(=O)(=O)Nc2ccc3c(c2)N(C(=O)C2CCCC2)CC3)cc1	72
Nc1ccc(C(=O)O)c2c(C(=O)O)cccc12	19*
O=C(Cc1csc(Nc2cccc(Cl)c2)n1)NCc1ccccn1	63
CC(C)Cc1ccc(C(=O)C(C)Sc2nnc(-c3ccc4ccccc4c3)n2C)cc1 (stereo not drawn)	76
CCC(C)(C)C1CCc2oc3c(cc(NS(=O)(=O)c4cccc([N+](=O)[O-])c4)c4ccccc43)c2C1 (stereo not drawn)	32*!
COC(=O)c1c(NC(=O)C(C)C)sc2c1CCN(Cc1ccccc1)C2	59
CCOc1ccccc1N1C(=O)/C(=C/C=C/c2ccco2)SC1=S	14*
O=C1CNC(=S)N1Cc1ccco1	51
CCOC(=O)c1c(NC(C)=O)sc(C)c1C	56
COc1cc(Cn2cc(CC(=O)O)c3ccccc32)cc(OC)c1	65
N/C(=N/O)c1c(Cl)cccc1Cl	48
Oc1c(C=C2N=c3ccccc3=N2)sc(=S)n1-c1ccccc1F	23*
O=C(Cc1ccc(Cl)cc1)Nc1ccc(SCC(=O)N2CCCC2)nn1	64
COc1ccc(NC(=O)NC2CC(=O)N(c3ccc4c(c3)OCCO4)C2)cc1OC (stereo not drawn)	53
O=C(CN1CCN(CCN2C(=O)c3cccc4cccc(c34)C2=O)CC1)c1ccc(F)cc1	63
CCCN1CCCc2cc(CCNC(=O)C(C)(C)C)ccc21	16*
C=CCN1CCCC1CNC(=O)c1cc2[nH]nnc2cc1OC (stereo not drawn)	61
CCN(CC)CCN(C(=O)c1ccc(C(=O)c2ccccc2)cc1)c1nc2c(OC)ccc(OC)c2s1	94
COC(=O)c1c(C)[nH]c(C(=O)CN2CCCCCC2)c1C	6*
CC(C)S(=O)(=O)c1ccc(CC(=O)O)cc1	72
CCS(=O)(=O)NCCn1ncc2c(N3CCOCC3)ncnc21	60
CCOC(=O)c1c(C)oc2c(F)c(F)c(F)c(F)c12	62
CSc1ccc2nc(Nc3nc4ccc5sc(C)nc5c4s3)sc2c1	93
COC(=O)c1ccc2c(c1)C(=O)/C(=C/c1ccc(O)c(OC)c1)O2	72
SMILES	RMI-FANCM inh
CCS(=O)(=O)Nc1ccc2c(c1)CN(C(C)=O)CC2	67
Clc1ccccc1-c1nnc(SCc2cccnc2)o1	70
O=C(NCCc1ccccc1)c1cccc2c3c([nH]c12)CCCC3	59
O=C(/C=C/c1ccccc1Cl)Nc1nnc(-c2ccno2)o1	55
CC1(C)S[C@@H]2[C@H](NC(=O)COc3ccccc3)C(=O)N2[C@H]1C(=O)O	32*
Cc1cc(C)cc(C(=O)Nc2cccc(-c3ccc4nncn4n3)c2)c1	71
Cc1cc(C)cc(OCCNC(=O)c2ccc(F)cc2F)c1	60
COc1ccccc1OCC(O)CNC(C)(C)C (stereo not drawn)	71
O=C(NNc1ccccc1C(F)(F)F)c1c(F)cccc1Cl	56
CCOC(=O)N1CCc2c(sc(NC(=O)c3ccc(Br)s3)c2-c2nc3ccccc3s2)C1	6*
Nc1ccc(O)c(C(=O)O)c1	55
CC(=O)NC(=O)/C(C#N)=C/N1CCN(c2ccccc2)CC1	53
Cc1ccc(C)c(OCC(=O)N2CCC(C)CC2)c1	67
NC(=O)C1Cc2ccccc2N1C(=O)c1cccs1 (stereo not drawn)	53
O=C(Nc1ccc2c(c1)OCCO2)c1ccc(=O)n(Cc2cccc(F)c2)n1	60
CCN1C(=O)/C(=C/c2c(C)c(C#N)c(=O)n(C)c2N2CCN(c3ccc(F)cc3)CC2)SC1=S	15*
CN(C)c1ccc(C(=O)N/N=C\c2cc(Cl)cc(Cl)c2O)cc1	52
O=C(Nc1ccc(F)cc1F)N1CCN(c2ccc3nncn3n2)CC1	67
CCn1c(SCC(=O)Nc2cccc(NC(C)=O)c2)nnc1-c1cccn(C)c1=O	62
COCC(=O)Nc1cc(C)nn1-c1nc2c(cnn2-c2cccc(Cl)c2)c(=O)[nH]1	64
Cc1cc(C)c(S(=O)(=O)N2CCN(C(=O)c3ccccc3Cl)CC2)c(C)c1	69
COc1ccc(S(=O)(=O)NCC2CCN(Cc3ccccc3)CC2)cc1Cl	77
COC(=O)c1sccc1N/C=C(\C#N)C(=O)c1cccc(CSc2ccc(Cl)cc2)c1	7*
CC(C)n1c(C(F)(F)F)nc2cc(C(=O)NCc3ccncc3)ccc21	57
CCOC(=O)c1oc2nc3c(c(-c4cccnc4)c2c1N)CCc1ccccc1-3	37*
CC1CCc2nc(NC(=O)C3CCCN3S(=O)(=O)c3ccc(Cl)s3)sc2C1 (stereo not drawn)	63
CC(C)CNC(=O)Nc1c[nH]c2ccccc12	60

Screening data as filed in PubChem BioAssay.
